From the supplement of paper PMC11537057 come the findings set out here.

Where a name gives a salt, the structure may show the parent alone. ± gives the standard deviation of the averaged measurements. The full ranking holds about 1,700 compounds; the median of “cell number in HSV-1-infected wells relative to infected DMSO wells (H2B-RFP signal)” is about 100, and the highest 2% start at about 140. This excerpt belongs to a sample that is enriched for the highest values.

For the assay, the system named is A549 infected with HSV-1. Put plainly: cell number in HSV-1-infected wells relative to infected DMSO wells (H2B-RFP signal); higher = more surviving cells (uninfected or antiviral-protected wells give about 200%; low = toxicity). As to conditions: 10 µM; 48 h; MOI: 0.1. On the procedure: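 Selleck FDA-approved library (L1300) screened in duplicate at 10 µM on A549 H2B-mRuby cells in 384-well plates, infected with HSV-1 strain 17 YFP-ICP4 at MOI 0.1 one hour before drug addition. Imaged after 2 days at 37°C. Cell growth (H2B-RFP) and infection (ICP4-YFP) are expressed as % of DMSO-treated wells. Hits: growth >90% and infection <20% of DMSO.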
As for `Cc1ccc(C(=O)N(CCCN)[C@@H](c2nc3cc(Cl)ccc3c(=O)n2Cc2ccccc2)C(C)C)cc1`, the “cell number in HSV-1-infected wells” value is 12.9 ± 5.4%.

With `Nc1c(CC(=O)O)cccc1C(=O)c1ccccc1` [Amfenac Sodium Monohydrate], the “cell number in HSV-1-infected wells” value was 115 ± 14%. Regarding `Cc1cccc(Nc2ccccc2C(=O)O)c1C` [Mefenamic Acid], the “cell number in HSV-1-infected wells” value came out at 94.2 ± 6%.

Turning to `Cc1c(Cl)cccc1Nc1ccccc1C(=O)O` [Tolfenamic Acid], the “cell number in HSV-1-infected wells” value was found to be 120 ± 2%. Consider `Cc1ccc(Cl)c(Nc2ccccc2C(=O)O)c1Cl` [Meclofenamate Sodium], for which the “cell number in HSV-1-infected wells” value turned out to be 156 ± 21%. As to `O=C(c1ccc(F)c(F)c1Nc1ccc(I)cc1F)N1CC(O)([C@@H]2CCCCN2)C1` [Cobimetinib (GDC-0973, RG7420)], the “cell number in HSV-1-infected wells” value turned out to be 32.6 ± 21%. On to `CC(=O)c1cc2c(o1)C(=O)c1ccccc1C2=O` [Napabucasin], for which the “cell number in HSV-1-infected wells” value came to 27.4 ± 21%. In the case of `CCOc1cc(N)c(Cl)cc1C(=O)NCC1CN(Cc2ccc(F)cc2)CCO1` (configuration not stated) [Mosapride Citrate] it was 89.7 ± 13%; in that of `CCOc1cc(N)c(Cl)cc1C(=O)NCC1CN(Cc2ccc(F)cc2)CCO1` (configuration not stated) [Mosapride], 92.8 ± 14%. As for `Cc1cccc(C)c1N(CC(=O)Nc1ccc(-c2ncon2)cc1)C(=O)C1CCS(=O)(=O)CC1` [Amenamevir], the “cell number in HSV-1-infected wells” value amounted to 214 ± 5.9%.

As to `O=C1CC[C@@H](C(=O)N2CSC[C@H]2C(=O)O)N1` [Pidotimod], the “cell number in HSV-1-infected wells” value came out at 82.1 ± 7.1%. For `CCOc1ccc(Cc2cc([C@]34OC[C@](CO)(O3)[C@@H](O)[C@H](O)[C@H]4O)ccc2Cl)cc1` [Ertugliflozin], the “cell number in HSV-1-infected wells” value amounted to 116 ± 8.7%. In the case of `O=C([O-])c1ccccc1.[Na+]` [Sodium benzoate], the “cell number in HSV-1-infected wells” value stood at 83.2 ± 14%. Then `COC(=O)N(C)c1c(N)nc(-c2nn(Cc3ccccc3F)c3ncccc23)nc1N` [Riociguat (BAY 63-2521)], with 108 ± 15%; and `CCN1CCC[C@H]1CNC(=O)c1cc(S(N)(=O)=O)ccc1OC` [Levosulpiride], with 94.939 ± 0.086%.

As to `Cc1c(F)cc(C(=O)NC2CC2)cc1-c1ccc(C(=O)NCC(C)(C)C)cn1`, the “cell number in HSV-1-infected wells” value stood at 145 ± 44%. Turning to `N[C@@H](CCC(=O)O)C(=O)[O-].[Na+]` [L-Glutamic acid monosodium salt], the “cell number in HSV-1-infected wells” value is 94.5 ± 4.2%. Regarding `CC(C)CCCCC(=O)N[C@@H](CCN)C(=O)N[C@H](C(=O)N[C@@H](CCN)C(=O)N[C@H]1CCNC(=O)[C@H]([C@@H](C)O)NC(=O)[C@H](CCN)NC(=O)[C@H](CCN)NC(=O)[C@H](CC(C)C)NC(=O)[C@@H](Cc2ccccc2)NC(=O)[C@H](CCN)NC1=O)[C@@H](C)O` [Polymyxin B sulphate], the “cell number in HSV-1-infected wells” value amounted to 132 ± 31%.

As to `CC(=O)N(CC(O)CN(C(C)=O)c1c(I)c(C(=O)NCC(O)CO)c(I)c(C(=O)NCC(O)CO)c1I)c1c(I)c(C(=O)NCC(O)CO)c(I)c(C(=O)NCC(O)CO)c1I` (configuration not stated) [Iodixanol], the “cell number in HSV-1-infected wells” value was determined as 79.6 ± 3%. As for `COCC(=O)Nc1c(I)c(C(=O)NCC(O)CO)c(I)c(C(=O)N(C)CC(O)CO)c1I` (configuration not stated) [Iopromide], the “cell number in HSV-1-infected wells” value was determined as 111 ± 26%. In the case of `O=C(NCC(O)CO)c1c(I)c(C(=O)NCC(O)CO)c(I)c(N(CCO)C(=O)CO)c1I` (configuration not stated) [Ioversol] it was 146 ± 6.8%; in that of `CC(=O)Oc1ccc(C(c2ccc(OC(C)=O)cc2)c2ccccn2)cc1` [Bisacodyl], 87.8 ± 16%. Consider `CC[C@H](C)[C@@H]1NC(=O)[C@H](CCCNC(=N)N)NC(=O)[C@H](CC(=O)O)NC(=O)[C@H](CCSC)NC(=O)[C@H](CCCNC(=N)N)NC(=O)CNC(=O)CNC(=O)[C@H](Cc2ccccc2)NC(=O)[C@@H](NC(=O)[C@H](CO)NC(=O)[C@H](CO)NC(=O)[C@H](CCCNC(=N)N)NC(=O)[C@H](CCCNC(=N)N)NC(=O)[C@H](CC(C)C)NC(=O)[C@@H](N)CO)CSSC[C@@H](C(=O)N[C@@H](CC(N)=O)C(=O)N[C@@H](CO)C(=O)N[C@@H](Cc2ccccc2)C(=O)N[C@@H](CCCNC(=N)N)C(=O)N[C@@H](Cc2ccc(O)cc2)C(=O)O)NC(=O)CNC(=O)[C@H](CC(C)C)NC(=O)CNC(=O)[C@H](CO)NC(=O)[C@H](CCC(N)=O)NC(=O)[C@H](C)NC(=O)CNC1=O` [Carperitide Acetate], for which the “cell number in HSV-1-infected wells” value was 131 ± 1.4%.

As to `O=C(O)CCCC[C@@H]1CCSS1` (racemic) [Thioctic acid], the “cell number in HSV-1-infected wells” value was found to be 134 ± 60%. As to `CNC(=O)c1ccc(N2C(=S)N(c3ccc(C#N)c(C(F)(F)F)c3)C(=O)C2(C)C)cc1F` [Enzalutamide (MDV3100)], the “cell number in HSV-1-infected wells” value turned out to be 95.9 ± 2.1%.

For the compound `CC(C)C(=O)Nc1ccc([N+](=O)[O-])c(C(F)(F)F)c1` [Flutamide], the “cell number in HSV-1-infected wells” value turned out to be 110 ± 2.2%.

In the case of `CC1(C)NC(=O)N(c2ccc([N+](=O)[O-])c(C(F)(F)F)c2)C1=O` [Nilutamide], the “cell number in HSV-1-infected wells” value was 150 ± 36%. `OC1CC2CCC(C1)N2` (configuration not stated) [Nortropine Hydrochloride]: the “cell number in HSV-1-infected wells” value was determined as 105 ± 10%.

For `COC(=O)C1=C(C)NC(C)=C(C(=O)OC2CCCN(Cc3ccccc3)C2)C1c1cccc([N+](=O)[O-])c1` (configuration not stated) [Benidipine HCl], the “cell number in HSV-1-infected wells” value came out at 85.5 ± 9.3%. Then `CCC[C@@H]1C[C@@H](C(=O)N[C@@H]([C@H]2O[C@H](SC)[C@H](O)[C@@H](O)[C@H]2O)[C@@H](C)O)N(C)C1` [Lincomycin Hydrochloride Monohydrate], with 150 ± 39%; and `CCC[C@@H]1C[C@@H](C(=O)N[C@@H]([C@H]2O[C@H](SC)[C@H](O)[C@@H](O)[C@H]2O)[C@@H](C)O)N(C)C1` [Lincomycin HCl], with 133 ± 16%; and `CCC[C@@H]1C[C@@H](C(=O)N[C@@H]([C@H]2O[C@H](SC)[C@H](O)[C@@H](O)[C@H]2O)[C@H](C)Cl)N(C)C1` [Clindamycin], with 88 ± 4%. `CCC[C@@H]1C[C@@H](C(=O)N[C@@H]([C@H]2O[C@H](SC)[C@H](OP(=O)(O)O)[C@@H](O)[C@H]2O)[C@H](C)Cl)N(C)C1` [Clindamycin Phosphate]: the “cell number in HSV-1-infected wells” value is 101 ± 12%. As to `CCC[C@@H]1C[C@@H](C(=O)N[C@@H]([C@H]2O[C@H](SC)[C@H](O)[C@@H](O)[C@H]2O)[C@H](C)Cl)N(C)C1` [Clindamycin HCl], the “cell number in HSV-1-infected wells” value is 99.4 ± 5.8%.

As for `CCOc1cc2ncc(C#N)c(Nc3ccc(OCc4ccccn4)c(Cl)c3)c2cc1NC(=O)/C=C/CN(C)C` [Neratinib (HKI-272)], the “cell number in HSV-1-infected wells” value amounted to 63.62 ± 0.22%.

As for `CC(C)(Oc1ccc(Cl)cc1)C(=O)OCCOC(=O)c1cccnc1` [Etofibrate], the “cell number in HSV-1-infected wells” value amounted to 129 ± 12%. Then `OCc1cc([C@@H](O)CNCCCCCCOCCOCc2c(Cl)cccc2Cl)ccc1O` [Vilanterol Trifenate], with 25.9 ± 8.8%.
